Assay results: PubChem BioAssay (EPA / NIEHS)
Inconclusive results are not listed. Active and inactive are the calls of the source. Rule for the calls: active = hit-call score of the fitted dose curve at least 0.9, where 1 is the maximum; inconclusive = response in the unintended direction; inactive = score below 0.9.

The molecules below were run against chimpanzee Androgen Receptor (AR), AR (gene 747460) (UniProt O97775) (assay: NVS_NR_cAR: NovaScreen (NVS) Nuclear Receptor Binding Assay for chimpanzee Androgen Receptor (AR) (AID 2283346);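 note: a loss of bound radioligand signal versus DMSO counts as binding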).
Description: NVS_NR_cAR is a biochemical, single-readout assay that uses extracted gene-proteins from Sf9/Sf21 in a cell-free assay. Measurements were taken 72 hours after chemical dosing in a 96-well plate.NVS_NR_cAR is one of one assay component(s) measured or calculated from the NVS_NR_cAR assay. It is designed to make measurements of radioligand binding, a form of binding reporter, as detected with scintillation counting signals by Lysate-based radiodetection technology.Data from the assay component NVS_NR_cAR was analyzed into 1 assay endpoint. This assay endpoint, NVS_NR_cAR, was analyzed in the positive analysis fitting direction relative to DMSO as the negative control and baseline of activity. Using a type of binding reporter, loss-of-signal activity can be used to understand changes in the binding as they relate to the gene AR. Furthermore, this assay endpoint can be referred to as a primary readout, because the performed assay has only produced 1 assay endpoint. To generalize the intended target to other relatable targets, this assay endpoint is annotated to the nuclear receptor intended target family, where the subfamily is steroidal.
Binding assays used specific radioligands (tritiated, iodinated) with non-radioactive competitive displacement ligands in agonist or antagonist protocols (as indicated) and various reference compounds and inhibitors to titrate specific binding to receptors and transporters. Most enzyme assays (CYPs, kinases, phosphatases, proteases, HDACs) used recombinant protein and specific substrates (fluorescence mostly, some colorimetric and radioactive) and inhibitors, followed by a biochemical separation of substrate and product. All assays for the biochemical HTS were initially run in duplicate at a single concentration (10 uM for CYP450 assays and 25 uM for all others). […] Each assay was run with positive and negative controls, and concurrent controls on every plate. The follow-up (secondary) screen tested active chemical-pairs in concentration series, as well as a few additional assays not tested in the primary screen, some selected negative inactives, and several cases re-run in the concentration series for confirmatory purposes.

chimpanzee Androgen Receptor (AR), AR (gene 747460), sequence (O97775 whole entry, looked up): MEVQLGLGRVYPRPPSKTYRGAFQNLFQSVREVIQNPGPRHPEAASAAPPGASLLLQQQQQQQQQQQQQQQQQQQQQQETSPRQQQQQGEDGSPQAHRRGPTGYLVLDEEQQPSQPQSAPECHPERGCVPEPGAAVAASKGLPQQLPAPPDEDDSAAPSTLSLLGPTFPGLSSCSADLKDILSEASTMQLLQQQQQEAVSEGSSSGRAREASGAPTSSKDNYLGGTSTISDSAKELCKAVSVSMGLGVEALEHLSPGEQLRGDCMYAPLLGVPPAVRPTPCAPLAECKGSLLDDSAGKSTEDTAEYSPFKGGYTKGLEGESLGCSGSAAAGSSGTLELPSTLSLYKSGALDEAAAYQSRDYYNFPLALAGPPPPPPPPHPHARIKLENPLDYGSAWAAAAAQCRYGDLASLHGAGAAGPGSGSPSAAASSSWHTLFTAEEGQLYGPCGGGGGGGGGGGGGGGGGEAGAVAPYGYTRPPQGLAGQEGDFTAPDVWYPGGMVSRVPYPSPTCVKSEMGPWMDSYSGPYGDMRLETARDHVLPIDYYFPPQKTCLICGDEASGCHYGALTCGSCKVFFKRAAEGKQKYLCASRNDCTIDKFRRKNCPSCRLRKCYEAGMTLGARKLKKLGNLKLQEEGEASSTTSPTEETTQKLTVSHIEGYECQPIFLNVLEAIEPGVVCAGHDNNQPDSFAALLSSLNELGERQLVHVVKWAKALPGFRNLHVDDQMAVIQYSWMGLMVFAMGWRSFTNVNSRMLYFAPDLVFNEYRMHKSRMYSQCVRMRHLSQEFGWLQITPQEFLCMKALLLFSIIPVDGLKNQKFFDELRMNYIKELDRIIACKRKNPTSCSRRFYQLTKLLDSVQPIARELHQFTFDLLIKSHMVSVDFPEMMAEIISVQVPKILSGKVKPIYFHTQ

Row | SMILES | AC50 | outcome
1 | CCCCC(CC)COC(=O)CC(C(=O)OCC(CC)CCCC)S(=O)(=O)O (stereo unspecified) | 17.7 µM (active) | 
2 | Cc1cc(NC(=O)C(=O)O)cc(C)c1Oc1ccc(O)c2c1CCC2 |  | inactive
3 | COc1ccc(S(=O)(=O)N2C(=O)[C@@](c3ccccc3OC)(N3C[C@H](O)C[C@H]3C(=O)N(C)C)c3cc(Cl)ccc32)c(OC)c1 | 13.8 µM (active) | 
4 | CCNc1cccc(C)c1 |  | inactive
5 | C[C@]12C=CC(=O)C=C1CC[C@@H]1[C@@H]2C(=O)C[C@@]2(C)[C@H]1CC[C@]2(O)C(=O)CO | 14.8 µM (active) | 
6 | CCCCN(CCCC)CCCC |  | inactive
7 | CNCc1cc(F)ccc1Oc1ccc(Cl)c(Cl)c1 | 16.6 µM (active) | 
8 | C=CCOC(=O)c1ccccc1C(=O)OCC=C | 14.5 µM (active) | 
9 | C=CCc1ccc(O)c(OC)c1 | 21 µM (active) | 
10 | Cc1nc(-c2ccc3c(c2)CCN(CCC2CCC(NC(=O)/C=C/c4ccc(F)cc4)CC2)CC3)no1 (stereo unspecified) |  | inactive
11 | Nc1ccc2c(c1)C(=O)c1ccccc1C2=O | 19.8 µM (active) | 
